PRC2 inh: blocks human EZH2/PRC2 H3K27 methylation; 57,000 compounds, 0.35% hits; AID 651548; inhibition, % at 12.5 µM; DELFIA TRF, 1 h;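 active = mean inhibition of replicates at least 50% and every single replicate also reaching 50%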;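 also: dimethyl H3K27 on biotinylated H3 21-44 peptide detected by antibody; plate controls were median neutral control wells for no effect and median positive control wells for full effect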
Target sequence (Q15910 whole entry, looked up): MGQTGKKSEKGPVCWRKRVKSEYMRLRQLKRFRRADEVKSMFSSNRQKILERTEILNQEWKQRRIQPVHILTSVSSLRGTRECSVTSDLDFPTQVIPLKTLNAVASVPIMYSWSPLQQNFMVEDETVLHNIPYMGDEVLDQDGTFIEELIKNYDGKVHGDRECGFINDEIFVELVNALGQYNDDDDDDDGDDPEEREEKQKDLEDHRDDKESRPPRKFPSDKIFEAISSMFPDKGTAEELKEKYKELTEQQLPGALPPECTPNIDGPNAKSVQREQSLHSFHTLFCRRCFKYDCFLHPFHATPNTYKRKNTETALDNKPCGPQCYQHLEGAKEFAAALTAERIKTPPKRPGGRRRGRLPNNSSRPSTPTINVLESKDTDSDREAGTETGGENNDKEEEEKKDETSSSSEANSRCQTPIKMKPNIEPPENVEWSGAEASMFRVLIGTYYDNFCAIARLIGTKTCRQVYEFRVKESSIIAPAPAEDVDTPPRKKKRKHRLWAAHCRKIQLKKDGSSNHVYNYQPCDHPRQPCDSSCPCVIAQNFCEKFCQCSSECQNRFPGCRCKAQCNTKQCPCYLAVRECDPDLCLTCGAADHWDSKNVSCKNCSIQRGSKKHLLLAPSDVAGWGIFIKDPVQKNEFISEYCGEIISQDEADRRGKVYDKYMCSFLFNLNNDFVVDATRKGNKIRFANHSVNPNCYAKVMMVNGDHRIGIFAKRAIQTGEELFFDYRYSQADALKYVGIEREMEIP
* marks the source's active call; other numbers are inactive results. Shown is part of a subset that was picked to be rich in hits.

For CC1(C)CC[C@]2(C(=O)O[C@@H]3O[C@H](CO)[C@@H](O)[C@H](O)[C@H]3O)CC[C@]3(C)C(=CCC4[C@@]5(C)CC[C@H](O[C@@H]6O[C@H](C(=O)O)[C@@H](O)[C@H](O)[C@H]6O)[C@@](C)(CO)C5CC[C@]43C)C2C1 (some centres not stated) the results were PRC2 inh 3.
For Cc1ccc2c(CC(=O)Nc3cccc([N+](=O)[O-])c3)coc2c1C the results were PRC2 inh 51*.
For CC(Sc1nc(-c2ccccc2)c(C#N)c(=O)[nH]1)C(=O)Nc1ccc(Cl)cc1 (configuration not stated) the results were PRC2 inh 46.
CN1CCN(CCCN2c3ccccc3Sc3ccc(S(=O)(=O)N(C)C)cc32)CC1 was read as PRC2 inh -5.
CC1OC(Oc2ccc(-c3cc(=O)c4c(O)cc(OC5OC(CO)C(O)C(O)C5O)cc4o3)cc2)C(O)C(O)C1O (configuration not stated) was read as PRC2 inh 9.
Screening Cn1c(SCC(=O)Nc2ccc(Cl)cc2Cl)nnc1-c1ccc(Br)cc1 returned PRC2 inh 14.
For O=C1C[C@@H](c2ccc(O)cc2)Oc2cc(O)c([C@@H]3O[C@H](CO)[C@@H](O)[C@H](O)[C@H]3O)c(O)c21 the results were PRC2 inh -34.
Screening O=C(NO)c1ccc(C(=O)N/N=C/c2ccc(O)cc2)cc1 returned PRC2 inh 4.
Screening O=c1c(-c2ccc(O)cc2)coc2cc(O)cc(O)c12 returned PRC2 inh 13.
COc1c(OC2OC(CO)C(O)C(O)C2O)ccc(O)c1C(=O)OCc1ccccc1O[C@@H]1O[C@H](CO)[C@@H](O)[C@H](O)[C@H]1O (some centres not stated) was read as PRC2 inh 18.
COc1cc([C@H]2OC[C@H]3[C@@H]2CO[C@@H]3c2ccc(O)c(OC)c2)ccc1O was read as PRC2 inh 80*.
For C[C@H](CO)N1C[C@H](C)[C@@H](CN(C)Cc2ccc(F)cc2)Oc2cc(Br)ccc2S1(=O)=O the results were PRC2 inh 58*.
`C[C@H](CO)N1C[C@H](C)[C@H](CN(C)S(=O)(=O)c2ccc(F)cc2)OCc2cn(nn2)CCCC1=O` gave PRC2 inh 6.
For C[C@@H]1CN([C@H](C)CO)C(=O)c2cc(C#CCN(C)C)cnc2O[C@@H]1CN(C)C(=O)CN1CCOCC1 the results were PRC2 inh -13.
Screening CC1C(=O)C23CC(O)C4C(C)(C(=O)OC5OC(CO)C(O)C(O)C5O)CCCC4(C)C2(O)CCC1C3 (configuration not stated) returned PRC2 inh 0.
`O=C(C[C@H]1C[C@H]2c3cc(NC(=O)CC4CC4)ccc3O[C@H]2[C@H](CO)O1)NCC(F)(F)F` gave PRC2 inh 8.
Screening COCC(=O)N(C)C[C@H]1Oc2cc(C#C[C@H](C)O)ccc2S(=O)(=O)N([C@@H](C)CO)C[C@@H]1C returned PRC2 inh -7.
`C[C@H]1CN([C@@H](C)CO)S(=O)(=O)c2ccc(/C=C/c3ccccc3)cc2O[C@@H]1CN(C)Cc1ccc(C(=O)O)cc1` gave PRC2 inh 53*.
For CCC(=O)Nc1ccc2c(c1)OC[C@H](C)N(C(=O)COC)C[C@H](C)[C@@H](OC)CN(C)C2=O the results were PRC2 inh 7.
Screening CC(C)NC(=O)N(C)C[C@H]1Oc2ncc(-c3cccc(C#N)c3)cc2C(=O)N([C@H](C)CO)C[C@H]1C returned PRC2 inh 14.
For O=C(O)CCCCCC(=O)N/N=C/c1ccccc1 the results were PRC2 inh 0.
CC(C)NC(=O)N(C)C[C@H]1Oc2ccc(NC(=O)Cc3cn(C)c4ccccc34)cc2CC(=O)N([C@@H](C)CO)C[C@H]1C was read as PRC2 inh -3.
`CCCCN(CCCC)c1ccc(/C=N/NC(=O)CCCCCCC(=O)OC)cc1` gave PRC2 inh 80*.
For O=c1c(O[C@@H]2O[C@H](CO)[C@@H](O)[C@H](O)[C@H]2O)c(-c2ccc(O)cc2)oc2cc(O)cc(O)c12 the results were PRC2 inh -5.
Screening Cc1cc(Cl)cc(Br)c1OCCCSc1ncccn1 returned PRC2 inh 62*.
Screening C[C@@H]1CN([C@@H](C)CO)C(=O)Cc2cc(NC(=O)c3ccncc3)ccc2O[C@@H]1CN(C)Cc1ccncc1 returned PRC2 inh 4.
`CNC[C@@H]1Oc2c(NS(=O)(=O)c3ccc(C)cc3)cccc2C(=O)N([C@H](C)CO)C[C@H]1C` gave PRC2 inh 4.
CC(=O)N(C)C[C@@H]1Oc2cc(Br)ccc2S(=O)(=O)N([C@@H](C)CO)C[C@H]1C was read as PRC2 inh 13.
For Cc1noc(C)c1NC(=O)Nc1ccc2c(c1)CC(=O)N([C@H](C)CO)C[C@H](C)[C@@H](CN(C)Cc1ccc(Cl)c(Cl)c1)O2 the results were PRC2 inh -15.
For Cc1cccc(N=C2NC(=O)/C(=C/c3ccc(F)cc3)S2)c1C the results were PRC2 inh 42.
For Cc1noc(C)c1S(=O)(=O)N(C)C[C@@H]1OCCCC[C@@H](C)Oc2ccc(NC(=O)CCCCCC(=O)Nc3ccccc3N)cc2C(=O)N([C@H](C)CO)C[C@@H]1C the results were PRC2 inh -3.
`COC(=O)CCCCCCC(=O)N/N=C/c1ccc(OC)cc1OC` gave PRC2 inh 8.
C[C@@H]1CC[C@]2(C(=O)OC3OC(CO)C(OC4OC(CO)C(O)C(O)C4O)C(O)C3O)CC[C@]3(C)C(=CCC4[C@@]5(C)CC[C@H](O)[C@](C)(C(=O)O)C5CC[C@]43C)C2[C@]1(C)O (some centres not stated) was read as PRC2 inh 60*.
CCn1c(SCC(=O)Nc2ccc(F)cc2F)nnc1-c1ccco1 was read as PRC2 inh -3.
O=[N+]([O-])c1ccc2nc(CSc3nc4ccccc4s3)[nH]c2c1 was read as PRC2 inh 12.
Screening COC(=O)C1=COC(O[C@@H]2O[C@H](CO)[C@@H](O)[C@H](O)[C@H]2O)[C@@H]2[C@@H](C)[C@@H](OC(=O)/C=C/c3ccc(O)c(O)c3)[C@@H](O)[C@H]12 (some centres not stated) returned PRC2 inh 4.
Screening N#CC(OC1OC(COC2OCC(OC(=O)/C=C/c3ccc(OC4OC(CO)C(O)C(O)C4O)cc3)C(O)C2O)C(O)C(O)C1O)c1ccccc1 (configuration not stated) returned PRC2 inh 90*.
For C[C@@H]1CN([C@@H](C)CO)C(=O)c2cc(NC(=O)C3CC3)ccc2O[C@@H]1CN(C)Cc1ccc(C(=O)O)cc1 the results were PRC2 inh 0.
`COC(=O)c1ccccc1NC(=O)c1ccc(COc2ccccc2)o1` gave PRC2 inh 53*.
`Clc1ccc2nc(SCc3csc(Nc4ccccc4)n3)oc2c1` gave PRC2 inh 42.
CC(Sc1nc2ccccc2[nH]1)C(=O)Nc1cccc(Cl)c1 (configuration not stated) was read as PRC2 inh 2.
`O=C(C[C@@H]1CC[C@@H](NC(=O)Nc2ccccc2F)[C@H](CO)O1)NCc1ccc(Cl)cc1` gave PRC2 inh 2.
`CC(C)NC(=O)Nc1ccc2c(c1)CC(=O)N([C@@H](C)CO)C[C@H](C)[C@@H](CN(C)Cc1ccc(C(=O)Nc3ccccc3N)cc1)O2` gave PRC2 inh 14.
For O=C1CCCc2c1n(CCN(Cc1ccccc1)Cc1ccccc1)c1ccc(Cl)cc21 the results were PRC2 inh -6.
`CCC(=O)Nc1ccc2c(c1)OC[C@H](C)N(Cc1ccncc1)C[C@H](C)[C@H](OC)CN(C)C2=O` gave PRC2 inh 18.

Assay outcomes: PubChem BioAssay, Broad Institute
